# Source: PubChem BioAssay
# BH1578 lux ind – inducers of Vibrio cholerae quorum light production without autoinducers, primary screen, BH1578 luxS cqsA deficient, single point; V. cholerae BH1578 lux reporter, luminescence, 6 h; activation, % at 18.7 µM; 350,000 compounds, 0.16% hits; in the data active = activation mostly above about 9.7%, no sharp cut-off
# TcdB inh – TcdB glycohydrolase inhibitors, primary screen, biochemical, single point, plate reader. Toxin B (Clostridioides difficile), P18177. TcdB glycohydrolase enzymatic assay. inhibition, % at 9.99 µM. 350,000 compounds, 0.24% hits; in the data active = inhibition above about 10%
# Target sequence (P18177 whole entry, looked up): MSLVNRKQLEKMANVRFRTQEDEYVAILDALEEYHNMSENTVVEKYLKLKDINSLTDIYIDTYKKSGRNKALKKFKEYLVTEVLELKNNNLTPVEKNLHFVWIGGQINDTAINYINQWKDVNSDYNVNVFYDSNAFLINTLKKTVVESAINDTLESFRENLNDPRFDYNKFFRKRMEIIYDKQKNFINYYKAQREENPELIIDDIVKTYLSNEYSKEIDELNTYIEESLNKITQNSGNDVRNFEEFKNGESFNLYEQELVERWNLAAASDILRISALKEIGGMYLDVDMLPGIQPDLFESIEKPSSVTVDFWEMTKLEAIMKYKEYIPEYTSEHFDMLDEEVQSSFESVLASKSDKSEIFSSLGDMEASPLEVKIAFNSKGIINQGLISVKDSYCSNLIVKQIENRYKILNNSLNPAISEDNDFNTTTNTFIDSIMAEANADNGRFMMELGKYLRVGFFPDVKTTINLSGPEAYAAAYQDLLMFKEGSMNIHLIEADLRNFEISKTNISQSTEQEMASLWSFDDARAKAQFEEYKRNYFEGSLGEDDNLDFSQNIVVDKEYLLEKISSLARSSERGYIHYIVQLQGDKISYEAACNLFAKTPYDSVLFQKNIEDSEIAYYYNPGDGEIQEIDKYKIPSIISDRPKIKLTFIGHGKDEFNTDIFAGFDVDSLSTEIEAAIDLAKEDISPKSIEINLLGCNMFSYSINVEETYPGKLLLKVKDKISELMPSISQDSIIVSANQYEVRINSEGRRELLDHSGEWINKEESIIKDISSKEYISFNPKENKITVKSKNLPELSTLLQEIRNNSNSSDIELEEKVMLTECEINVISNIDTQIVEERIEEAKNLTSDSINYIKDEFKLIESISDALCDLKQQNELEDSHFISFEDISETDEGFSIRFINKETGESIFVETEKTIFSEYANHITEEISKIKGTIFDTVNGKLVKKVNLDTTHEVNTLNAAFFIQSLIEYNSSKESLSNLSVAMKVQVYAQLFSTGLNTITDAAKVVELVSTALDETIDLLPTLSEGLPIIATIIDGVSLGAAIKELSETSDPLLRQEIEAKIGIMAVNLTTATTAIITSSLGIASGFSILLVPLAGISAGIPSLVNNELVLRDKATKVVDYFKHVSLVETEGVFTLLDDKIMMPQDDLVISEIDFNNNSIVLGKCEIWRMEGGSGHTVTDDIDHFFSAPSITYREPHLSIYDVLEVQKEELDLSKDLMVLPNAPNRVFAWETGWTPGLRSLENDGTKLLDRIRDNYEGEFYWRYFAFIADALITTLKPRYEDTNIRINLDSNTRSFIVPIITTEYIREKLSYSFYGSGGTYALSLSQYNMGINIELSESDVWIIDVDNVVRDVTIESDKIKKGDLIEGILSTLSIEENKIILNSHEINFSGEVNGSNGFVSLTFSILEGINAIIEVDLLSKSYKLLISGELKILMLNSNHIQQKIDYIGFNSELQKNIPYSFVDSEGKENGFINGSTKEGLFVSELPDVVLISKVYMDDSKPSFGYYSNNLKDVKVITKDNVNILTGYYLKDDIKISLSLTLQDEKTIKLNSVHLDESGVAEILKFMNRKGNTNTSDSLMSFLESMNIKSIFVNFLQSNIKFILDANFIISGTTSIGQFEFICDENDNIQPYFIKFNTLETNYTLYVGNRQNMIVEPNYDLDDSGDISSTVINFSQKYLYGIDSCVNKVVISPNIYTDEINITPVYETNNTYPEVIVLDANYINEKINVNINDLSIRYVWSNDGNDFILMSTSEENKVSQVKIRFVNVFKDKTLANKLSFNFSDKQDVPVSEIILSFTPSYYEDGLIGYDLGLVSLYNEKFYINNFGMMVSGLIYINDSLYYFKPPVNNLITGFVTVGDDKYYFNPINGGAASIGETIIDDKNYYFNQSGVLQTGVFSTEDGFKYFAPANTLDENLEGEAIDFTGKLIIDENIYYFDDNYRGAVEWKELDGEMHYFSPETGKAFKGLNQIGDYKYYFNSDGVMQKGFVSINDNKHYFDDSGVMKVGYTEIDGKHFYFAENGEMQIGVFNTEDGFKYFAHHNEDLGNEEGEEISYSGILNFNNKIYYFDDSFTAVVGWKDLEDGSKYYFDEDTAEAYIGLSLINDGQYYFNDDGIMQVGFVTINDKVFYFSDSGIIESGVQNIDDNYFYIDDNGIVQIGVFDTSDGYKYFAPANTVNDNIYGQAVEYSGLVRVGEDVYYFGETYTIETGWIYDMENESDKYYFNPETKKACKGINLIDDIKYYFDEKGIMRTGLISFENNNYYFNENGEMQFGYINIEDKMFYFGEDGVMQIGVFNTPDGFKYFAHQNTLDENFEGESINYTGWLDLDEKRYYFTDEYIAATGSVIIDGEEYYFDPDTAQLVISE
# BioA inh – M. tuberculosis BioA enzyme inhibitors, primary screen, biochemical, plate reader, single point, HTS | 7,8-diaminopelargonic acid synthase BioA (Mycobacterium tuberculosis) | purified M. tuberculosis BioA enzyme | inhibition, % at 9.99 µM | 360,000 compounds, 0.096% hits | AID 602481, 2012; in the data active = inhibition above about 40%
# Yp Topo-I inh – Yersinia pestis topoisomerase I inhibitors, primary screen, biochemical, cleavage product accumulation, plate reader, single point; Y. pestis Topo-I cleavage product accumulation; activity, % at 10 µM; 360,000 compounds, 0.064% hits; AID 504884, 2011; in the data active = activity above about 50%, passing the limit was not always enough
# FadD28 FP inh – inhibitors of FadD28 bisubstrate probe binding, primary screen, biochemical, fluorescence polarization, single point | Mycobacterium tuberculosis FadD28 fatty-acid-AMP ligase | inhibition, % at 12.5 µM | 360,000 compounds, 0.22% hits; in the data active = inhibition above about 8.5%, passing the limit was not always enough
# Hits are given with their value; n = inactive; x = no result given; + = active, no number. A selection: hits, their analogues and other compounds. The true share with any hit is near 0.58%.
SMILES,BH1578 lux ind,TcdB inh,BioA inh,Yp Topo-I inh,FadD28 FP inh
N#Cc1ccc(C(=O)N/N=C/c2cn(CC(=O)O)c3ccccc23)c(F)c1,n,11.8,x,n,n
CO[C@@]12[C@H](COC(N)=O)C3=C(C(=O)C(C)=C(N)C3=O)N1C[C@@H]1N[C@@H]12,58.1,n,n,n,n
COc1ccccc1CN1[C@@H]2c3cccc(=O)n3C[C@@H]2[C@@H](CO)[C@@H]1C(=O)NCCc1ccncc1,x,n,n,x,x
CNC[C@@H]1Oc2ccc(NS(=O)(=O)c3c(C)noc3C)cc2C(=O)N([C@@H](C)CO)C[C@H]1C,x,n,n,x,x
CCCCCCNC(=O)c1c(O)c2cccc3c2n(c1=O)CCC3,17,x,n,n,n
CO[C@H](CN(C)S(=O)(=O)c1ccc(Cl)cc1)[C@H](C)CN([C@@H](C)CO)S(=O)(=O)c1cccc(Cl)c1,x,n,n,x,x
COc1ccc(NS(=O)CCCc2ccccc2)cc1 (stereo not given),x,11,n,x,n
Cc1ccc(C(=O)NCCn2cc(SCC(=O)Nc3cc(C)on3)c3ccccc32)cc1,n,15.1,n,n,n
C[C@H](CO)N1C[C@H](C)[C@@H](CN(C)C(=O)CCC(F)(F)F)OCCCC[C@H](C)Oc2ccc(NC(=O)CCCN(C)C)cc2C1=O,x,x,n,x,x
C[C@@H]1CN([C@@H](C)CO)C(=O)c2cc(NC(=O)Cc3ccccc3)ccc2O[C@@H](C)CCCCO[C@@H]1CN(C)C(=O)Nc1cccc2ccccc12,x,n,n,x,x
COc1cc(/C=C2\SC(=S)N(NC(=O)c3ccncc3)C2=O)ccc1O,n,n,x,n,n
COc1ccc(CCNc2nc(C)c(C(C)=O)s2)cc1OC,n,x,81,n,n
CO[C@H]1CN(C)C(=O)c2ccc(NC(=O)Cc3ccccc3)cc2OC[C@H](C)NC[C@@H]1C,x,n,x,x,x
Nc1ccc(-c2nc3ccc(N)cc3o2)cc1,n,11,n,n,n
O=[N+]([O-])c1cc(Br)ccc1NS(=O)(=O)c1ccccc1,n,19,n,n,n
COc1ccccc1-c1cn[nH]c1-c1ccc(O)cc1O,n,13.6,n,n,n
CCOc1ccc2nc(NC(=O)c3ccc(OC)c(S(=O)(=O)N4CCOCC4)c3)sc2c1,44.4,x,n,n,n
CC(C)(C)c1ccc(C(=O)Nc2sc3c(c2C(=O)O)CCC3)cc1,n,n,x,n,14
Fc1ccccc1-c1nc(NCC2CC2)nc2ccsc12,n,n,n,n,n
CCCNC(=O)[C@@H]1[C@@H](CO)[C@@H]2Cn3c(ccc(-c4ccccc4OC)c3=O)[C@@H]2N1S(C)(=O)=O,x,n,x,x,x
C[C@@H]1CCCCO[C@H](CN(C)C(=O)C2CCCCC2)[C@@H](C)CN([C@@H](C)CO)C(=O)c2cc(NC(=O)Nc3ccc(F)cc3)ccc2O1,x,n,n,x,x
C[C@@H]1CN([C@H](C)CO)C(=O)c2cc(C#CC3(O)CCCC3)cnc2O[C@H]1CN(C)C(=O)C1CCOCC1,x,n,n,x,x
CCC(=O)N1CC[C@@H]2[C@H]1c1cc(-c3ccccc3)ccc1N(C)[C@H]2CO,x,12,n,x,x
c1ccc(OCc2nnc3n2N=C(c2ccccc2)CS3)cc1,n,n,x,n,n
O=C(Nc1ccc(N2CCOCC2)c(Cl)c1)c1ccc(-n2cnnc2)cc1,n,n,n,n,n
SMILES,BH1578 lux ind,TcdB inh,BioA inh,Yp Topo-I inh,FadD28 FP inh
Cc1ccccc1CC(=O)N1CCOCC1,n,n,n,n,n
CC(/C=N/n1c(-c2ccncc2)n[nH]c1=S)=C\c1ccco1,n,19,n,n,n
CCOc1cc(/C=N/O)ccc1OS(=O)(=O)c1ccc(C)cc1,n,x,n,n,n
COc1ccc(S(=O)(=O)N2CCC[C@H]2C(=O)N2CCC[C@H]2C(=O)NCc2ccncc2)cc1C,x,10.3,x,x,x
Cc1ccc(C)c(NC(=O)Cn2cc(C(=O)C3CC3)c3ccccc32)c1,n,n,n,n,n
CN1CCN(C(CNC(=O)c2ccc(Br)o2)c2ccc(F)cc2)CC1 (stereo not given),n,12,n,n,n
CN/N=C/c1ccc(C#N)cc1,n,n,x,n,n
COc1cc(/C=N/NC(=O)c2nnn(-c3nonc3N)c2C(C)C)ccc1O,n,13,n,n,n
Cc1ccc(S(=O)(=O)Oc2ccccc2/C=C2/SC(=O)NC2=O)cc1,n,10.3,x,n,n
O=C(Cn1c(=O)oc2ccccc21)Nc1ccc(S(=O)(=O)N2CCCCC2)cc1,n,x,n,n,n
O=C(CSc1nc2c(c(=O)n1-c1ccc(F)cc1)SCC2)N1CCCC1,n,x,n,n,n
O=C(C[C@@H]1CC[C@@H](NC(=O)CN2CCOCC2)[C@H](CO)O1)NCCc1ccccc1,x,n,n,x,x
CN(C)C(=O)C[C@@H]1C[C@H]2c3cc(NS(=O)(=O)c4ccccc4)ccc3O[C@H]2[C@@H](CO)O1,x,n,n,x,x
Cc1cccc(OCCC(=O)NCC(=O)Nc2cccc(C)c2C)c1,n,19,n,n,n
COC(=O)N/N=C/c1cccs1,n,n,x,n,n
COC(=O)/C=C/c1ccccc1S(=O)(=O)N(Cc1ccccc1)Cc1ccco1,n,x,n,57,n
O=C1CCCC2=C1Sc1ccccc1N2,n,10.5,n,n,n
C[C@@H]1CCCCO[C@@H](CN(C)S(=O)(=O)c2ccccc2)[C@H](C)CN([C@@H](C)CO)C(=O)c2cc(NC(=O)c3ccncc3)ccc2O1,x,n,n,x,x
Cc1ccc(S(=O)(=O)c2c(CO)c(-c3ccccc3)nn2C)cc1,n,n,x,n,n
Cc1cccc(NC(=O)CCOc2ccccc2)c1C,n,n,n,n,n
O=C1CN(S(=O)(=O)c2ccccc2)C[C@@H]2[C@H](c3ccc(C#Cc4ccccc4)cc3)[C@H](CO)N12,x,n,x,x,x
CCNC(=O)C[C@@H]1CC[C@@H]2[C@@H](COc3ccc(NC(=O)c4cccs4)cc3C(=O)N2C)O1,x,n,n,x,x
CC(=O)Nc1ccc(S(=O)(=O)Nc2nc3ccccc3nc2Nc2ccc(S(N)(=O)=O)cc2)cc1,n,x,n,n,n
Cn1c(=O)c2[nH]c(=S)n(Cc3ccccc3)c2n(C)c1=O,x,50,x,n,n
Oc1ccc(-c2nccs2)cc1,n,21,n,n,n
CCCCOC(=O)CNc1n[nH]c(=S)[nH]c1=O,n,x,n,n,n
C/C=C/c1ccc([C@@H]2[C@H](CO)N(C(C)=O)C23CN(C(=O)c2ccc(F)cc2)C3)cc1,x,n,x,x,x
O=C(Nc1nnc(C(F)(F)F)s1)c1ccc(Br)s1,n,17,n,n,n
COC(=O)c1[nH]c2ccc(F)cc2c1NC(=O)Nc1ccc(OC)cc1,n,x,n,n,n
